Test results as given in publication PMC7862700, “An all-to-all approach to the identification of sequence-specific readers for epigenetic DNA modifications on cytosine”.

Columns and labels:
Experiment in all cases: DAPPL (digital affinity profiling via proximity ligation, sequencing); 10 mM Tris-HCl pH 7.5, 50 mM NaCl, 1 mM DTT, 4% glycerol, room temperature, 30 min; GST-TFs on glutathione beads, 16-mer random dsDNA library, 0.1% formaldehyde crosslink after washing; high values mean tight binding
Details in all cases: protein: recombinant; tags: N-terminal GST; dsDNA, one strand shown
FLI1 = target: T1, FLI1 (Homo sapiens, UniProt Q01543 1-452)
T1 sequence: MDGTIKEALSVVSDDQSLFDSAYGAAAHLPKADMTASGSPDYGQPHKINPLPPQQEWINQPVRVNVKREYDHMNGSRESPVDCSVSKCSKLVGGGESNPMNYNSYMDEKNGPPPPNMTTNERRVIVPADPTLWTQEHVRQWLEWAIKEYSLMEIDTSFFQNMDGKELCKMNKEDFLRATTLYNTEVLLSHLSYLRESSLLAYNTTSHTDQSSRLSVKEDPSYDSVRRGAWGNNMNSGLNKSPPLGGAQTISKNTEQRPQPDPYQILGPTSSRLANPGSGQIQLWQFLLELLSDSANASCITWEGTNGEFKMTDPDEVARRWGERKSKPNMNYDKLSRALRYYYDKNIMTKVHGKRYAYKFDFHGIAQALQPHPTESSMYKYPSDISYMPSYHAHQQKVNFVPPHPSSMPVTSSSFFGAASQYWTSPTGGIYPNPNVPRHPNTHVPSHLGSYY
In short: (§1)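 Binding signal is given per hexamer as its read frequency for a factor divided by its frequency in the tag-only sample. GST-fused human transcription factors were expressed in yeast, captured on glutathione beads, barcoded with DNA and pooled with that sample, then incubated with 200 nmole of a 16-mer random double-stranded DNA library in Tris/NaCl/DTT/glycerol buffer for 30 min at room temperature. The pools were then washed, crosslinked, proximity-ligated, amplified by PCR and sequenced on an Illumina NextSeq500.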

ELK1 = target: T2, ELK1 (Homo sapiens, UniProt P19419 1-428)
T2 sequence: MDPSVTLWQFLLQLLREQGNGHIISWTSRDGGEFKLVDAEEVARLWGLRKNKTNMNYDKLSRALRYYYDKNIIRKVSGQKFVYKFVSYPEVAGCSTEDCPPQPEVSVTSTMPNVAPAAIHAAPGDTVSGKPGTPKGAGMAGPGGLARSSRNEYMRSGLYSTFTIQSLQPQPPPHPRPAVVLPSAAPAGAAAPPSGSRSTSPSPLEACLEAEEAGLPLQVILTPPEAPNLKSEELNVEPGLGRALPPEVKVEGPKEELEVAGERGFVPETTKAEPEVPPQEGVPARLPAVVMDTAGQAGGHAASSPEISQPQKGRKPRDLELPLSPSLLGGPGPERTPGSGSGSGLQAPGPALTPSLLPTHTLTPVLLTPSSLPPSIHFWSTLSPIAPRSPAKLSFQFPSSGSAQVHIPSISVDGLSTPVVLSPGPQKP
In short: as §1

GABPA = target: T3, GABPA (Homo sapiens, UniProt Q06546 1-454)
T3 sequence: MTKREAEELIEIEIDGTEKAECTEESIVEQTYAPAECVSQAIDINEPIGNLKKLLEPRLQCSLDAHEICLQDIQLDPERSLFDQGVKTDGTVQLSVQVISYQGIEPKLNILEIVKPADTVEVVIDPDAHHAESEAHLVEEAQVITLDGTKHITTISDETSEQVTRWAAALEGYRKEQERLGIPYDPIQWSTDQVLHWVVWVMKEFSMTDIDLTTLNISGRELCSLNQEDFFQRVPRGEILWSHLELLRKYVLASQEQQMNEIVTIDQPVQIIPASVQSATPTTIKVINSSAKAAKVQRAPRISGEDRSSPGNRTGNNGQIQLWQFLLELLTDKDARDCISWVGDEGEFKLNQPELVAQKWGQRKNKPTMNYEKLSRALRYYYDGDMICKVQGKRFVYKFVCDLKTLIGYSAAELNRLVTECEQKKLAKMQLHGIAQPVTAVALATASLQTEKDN
In short: as §1

ERG = target: T4, ERG (Homo sapiens, UniProt P11308 1-479)
T4 sequence: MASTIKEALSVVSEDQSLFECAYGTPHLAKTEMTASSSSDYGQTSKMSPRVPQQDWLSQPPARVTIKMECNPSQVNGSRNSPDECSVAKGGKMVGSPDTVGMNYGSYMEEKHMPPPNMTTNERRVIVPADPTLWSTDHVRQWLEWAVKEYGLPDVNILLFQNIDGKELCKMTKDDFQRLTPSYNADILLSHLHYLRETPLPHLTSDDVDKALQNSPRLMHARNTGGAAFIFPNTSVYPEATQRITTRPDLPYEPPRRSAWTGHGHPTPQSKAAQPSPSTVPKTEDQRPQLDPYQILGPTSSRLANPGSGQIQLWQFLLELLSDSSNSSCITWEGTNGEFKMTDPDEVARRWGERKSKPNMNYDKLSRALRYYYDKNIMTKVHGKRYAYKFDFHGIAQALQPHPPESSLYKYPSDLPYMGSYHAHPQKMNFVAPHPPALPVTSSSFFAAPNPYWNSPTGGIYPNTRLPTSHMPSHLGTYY
In short: as §1

ELF1 = ELF1 (Homo sapiens, UniProt P32519 1-619)
ELF1, sequence (P32519 whole entry): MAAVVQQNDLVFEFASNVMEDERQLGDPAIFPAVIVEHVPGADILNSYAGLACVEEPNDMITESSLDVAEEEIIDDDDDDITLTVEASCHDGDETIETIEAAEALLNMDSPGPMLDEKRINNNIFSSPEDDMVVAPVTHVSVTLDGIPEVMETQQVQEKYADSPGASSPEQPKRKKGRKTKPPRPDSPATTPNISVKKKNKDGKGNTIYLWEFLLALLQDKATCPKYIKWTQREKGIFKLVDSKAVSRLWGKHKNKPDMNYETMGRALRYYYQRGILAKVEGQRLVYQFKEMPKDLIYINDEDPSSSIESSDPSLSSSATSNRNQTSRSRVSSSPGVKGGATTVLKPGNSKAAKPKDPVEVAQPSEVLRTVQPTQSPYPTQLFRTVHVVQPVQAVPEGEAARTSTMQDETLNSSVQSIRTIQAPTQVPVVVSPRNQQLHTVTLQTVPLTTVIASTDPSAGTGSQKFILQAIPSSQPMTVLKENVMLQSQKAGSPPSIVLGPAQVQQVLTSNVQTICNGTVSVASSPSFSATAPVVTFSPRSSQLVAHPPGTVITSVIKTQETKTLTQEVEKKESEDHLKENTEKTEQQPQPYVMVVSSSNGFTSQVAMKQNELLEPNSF
In short: as §1

EHF = target: T5, EHF (Homo sapiens, UniProt Q9NZC4 1-300)
T5 sequence: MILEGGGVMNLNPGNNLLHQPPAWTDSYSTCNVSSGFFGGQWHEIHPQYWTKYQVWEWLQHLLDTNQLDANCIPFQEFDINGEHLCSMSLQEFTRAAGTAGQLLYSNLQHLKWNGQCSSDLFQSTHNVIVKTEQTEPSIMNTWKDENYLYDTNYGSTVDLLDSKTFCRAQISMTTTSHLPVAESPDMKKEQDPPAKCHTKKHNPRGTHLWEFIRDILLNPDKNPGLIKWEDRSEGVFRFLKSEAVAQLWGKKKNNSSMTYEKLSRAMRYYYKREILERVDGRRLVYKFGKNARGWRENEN
In short: as §1

SPI1 = SPI1 (Homo sapiens, UniProt P17947 1-270)
In short: as §1

SPIB = SPIB (Homo sapiens, UniProt Q01892 1-262)
SPIB, sequence (Q01892 whole entry): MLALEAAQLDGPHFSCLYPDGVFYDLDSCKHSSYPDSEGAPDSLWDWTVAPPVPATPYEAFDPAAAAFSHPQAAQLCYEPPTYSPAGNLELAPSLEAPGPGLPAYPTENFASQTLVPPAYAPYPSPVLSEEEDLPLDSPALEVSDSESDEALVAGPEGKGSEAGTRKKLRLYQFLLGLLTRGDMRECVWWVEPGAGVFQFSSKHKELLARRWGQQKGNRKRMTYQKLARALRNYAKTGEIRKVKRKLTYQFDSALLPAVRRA
In short: as §1

ELK3 = target: T6, ELK3 (Homo sapiens, UniProt P41970 1-407)
T6 sequence: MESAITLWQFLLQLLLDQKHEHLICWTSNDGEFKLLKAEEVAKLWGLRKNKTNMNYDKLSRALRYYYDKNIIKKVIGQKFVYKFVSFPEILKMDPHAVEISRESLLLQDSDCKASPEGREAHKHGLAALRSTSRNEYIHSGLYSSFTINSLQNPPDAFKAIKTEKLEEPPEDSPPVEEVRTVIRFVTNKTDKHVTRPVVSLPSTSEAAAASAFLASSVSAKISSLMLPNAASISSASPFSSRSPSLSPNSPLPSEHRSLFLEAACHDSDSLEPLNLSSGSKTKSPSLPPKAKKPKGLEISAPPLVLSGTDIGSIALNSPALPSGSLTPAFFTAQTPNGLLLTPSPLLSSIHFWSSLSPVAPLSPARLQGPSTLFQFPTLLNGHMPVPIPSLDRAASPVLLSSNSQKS
In short: as §1

AGATTT
binding signal (FLI1): 1.12 fold enrichment (6-mer frequency, TF over GST control) | binding signal (ELK1): 1.14 fold enrichment (6-mer frequency, TF over GST control) | binding signal (GABPA): 1.08 fold enrichment (6-mer frequency, TF over GST control) | binding signal (ERG): 1.21 fold enrichment (6-mer frequency, TF over GST control) | binding signal (ELF1): 1.11 fold enrichment (6-mer frequency, TF over GST control) | binding signal (EHF): 1.2 fold enrichment (6-mer frequency, TF over GST control) | binding signal (SPI1): 1.13 fold enrichment (6-mer frequency, TF over GST control) | binding signal (SPIB): 1.09 fold enrichment (6-mer frequency, TF over GST control) | binding signal (ELK3): 1.01 fold enrichment (6-mer frequency, TF over GST control)
